Source: PubChem BioAssay AID1347421 (Sanford-Burnham Center for Chemical Genomics, 2020)
In all, about 1,500 compounds were measured (“activity”: median about 2, lowest 2% from about -18 on). Many of the other results were omitted from the sample, so the lowest values are more common in it than they were. The source made the active and inactive calls.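 The calls were made as follows: active = inhibition of at least 40% at 10 µM; inconclusive = no clear call, values can overlap the other calls; inactive = the rest.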

What follows are compounds tested against Sulfhydryl oxidase 1 (Homo sapiens) (UniProt O00391) (assay: human QSOX1 sulfhydryl oxidase inhibition – biochemical, ROS-Glo luminescence, single concentration, confirmation (AID 1347421;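 also: 0% = DMSO wells with enzyme and 100% = wells lacking QSOX1 enzyme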)). Conditions: recombinant hQSOX1, RNase A substrate, ROS-Glo H2O2 luminescence; at 10 µM.
Chain of Sulfhydryl oxidase 1 (Homo sapiens) (O00391 whole entry, looked up): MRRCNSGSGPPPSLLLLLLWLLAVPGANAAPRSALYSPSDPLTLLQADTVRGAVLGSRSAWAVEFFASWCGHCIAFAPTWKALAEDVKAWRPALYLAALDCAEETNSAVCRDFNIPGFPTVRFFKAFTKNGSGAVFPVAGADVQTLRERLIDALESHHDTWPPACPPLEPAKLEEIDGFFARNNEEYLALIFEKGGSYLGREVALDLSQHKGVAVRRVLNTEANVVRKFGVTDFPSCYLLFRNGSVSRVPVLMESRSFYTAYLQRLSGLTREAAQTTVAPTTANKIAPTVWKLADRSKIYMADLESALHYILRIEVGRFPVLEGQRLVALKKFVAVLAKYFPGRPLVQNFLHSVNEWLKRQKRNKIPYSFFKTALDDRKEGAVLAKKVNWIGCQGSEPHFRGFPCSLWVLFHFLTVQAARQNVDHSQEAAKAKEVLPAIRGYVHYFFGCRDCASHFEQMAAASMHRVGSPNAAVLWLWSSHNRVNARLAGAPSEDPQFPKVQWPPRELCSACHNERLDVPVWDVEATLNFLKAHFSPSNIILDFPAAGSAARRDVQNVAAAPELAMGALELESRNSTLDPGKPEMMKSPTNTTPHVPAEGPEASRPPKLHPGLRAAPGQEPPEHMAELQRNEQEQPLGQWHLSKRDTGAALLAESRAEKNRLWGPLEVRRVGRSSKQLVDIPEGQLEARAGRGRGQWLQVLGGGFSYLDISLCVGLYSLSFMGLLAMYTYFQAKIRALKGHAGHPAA

Structure (SMILES)	activity
COc1ccc(-c2noc(CN3CCC(C)CC3)n2)cc1OC	-16% (inactive)
Cc1cc(CNCc2cccc(OCC(O)CN3CCCCCC3)c2)on1 (stereo not given)	-2.7% (inactive)
CCN1CCCC1CNC(=O)CCC1CCN(Cc2cc(OC)c3c(c2)OCO3)CC1 (stereo not given)	0.6%
CN(CCc1ccccn1)c1ncccc1CNC1CSCCSC1	-4% (inactive)
CS(=O)(=O)c1ncc(CO)n1Cc1ccccc1	-4.5% (inactive)
CCCn1c(=O)c2c(nc3n2CCN3Cc2ccco2)n(C)c1=O	-9.9% (inactive)
CC1CCN(Cc2nnnn2CCCC(=O)N(C)CCC(O)c2ccccc2)CC1 (stereo not given)	7.2%
c1ccc(Cc2nn3c(-c4ccco4)nnc3s2)cc1	-5.1% (inactive)
c1ccc(-c2nn3c(-c4cccs4)nnc3s2)nc1	-20.4% (inactive)
CC(C)CCCC1CN(C2CCN(Cc3ccccn3)CC2)CCO1 (stereo not given)	5.9%
COc1ccccc1Oc1ncccc1CNCC1CCOC1 (stereo not given)	2.6%
O=C1N(CC2CC2)CCCC12CCN(Cc1cccc(-n3cccn3)c1)C2 (stereo not given)	-0.7% (inactive)
CCOc1ccc(Cl)cc1S(=O)(=O)NC(C)C	3.5%
CCCCNC(=O)N1CCN(Cc2ccccc2Cl)CC1	-7% (inactive)
CS(=O)(=O)c1cccc(S(=O)(=O)NC2CCCC2)c1	7%
CN1CCN(C(=O)CCC2CCCN(C(=O)Cc3ccc4c(c3)OCO4)C2)CC1 (stereo not given)	0.8%
O=C(CSc1nnc(-c2ccco2)o1)Nc1ccc(Br)cc1	2.3%
CCOC(=O)C1(CCCc2ccccc2)CCN(C(=O)CCn2cnnn2)CC1	0.6%
CCN(CC)C(=O)NCc1ccccn1	-15.1% (inactive)
NC(=O)C1CCCN(C(=O)Nc2ccc(F)cc2)C1 (stereo not given)	-0.4% (inactive)
O=C(CCC1CCCN(C/C=C/c2ccc(F)cc2)C1)N1CCCC1 (stereo not given)	-1.2% (inactive)
NC(=O)COc1ccc(S(=O)(=O)N2CCOCC2)cc1	-13.3% (inactive)
Cc1ccc(S(=O)(=O)N2CCN(c3ccccc3)CC2)cc1C(N)=O	1.7%
O=C(NCC(O)CO)c1ccc(OC2CCN(CCc3ccccc3)CC2)cc1 (stereo not given)	-0.6% (inactive)
COc1ccc(OC)c(-c2nc(CN3CCN(C(=O)c4ccco4)CC3)c(C)o2)c1	-4% (inactive)
CC(NC(=O)CSc1nc(O)cc(=O)[nH]1)c1ccccc1 (stereo not given)	-17.8% (inactive)
COc1ccc(C2CC(=O)c3cn[nH]c3C2)cc1 (stereo not given)	-17.7% (inactive)

Structure (SMILES)	activity
OC(COc1ccccc1CNCCc1ccccn1)CN1CCSCC1 (stereo not given)	5.9%
COc1ccc(C(C)(C)NC(=O)C2CCC(=O)N(Cc3ccccc3F)C2)cc1OC (stereo not given)	-0.6% (inactive)
COc1cccc(CN2CCNC(=O)C2CC(=O)NC2CCCCCCC2)c1 (stereo not given)	2.4%
O=C(c1ccc(-c2ccccc2)cc1)C1CCCN(C(=O)CN2C(=O)CSC2=O)C1 (stereo not given)	5.7%
C=CCC(=O)N(CCOC)CC1CCCN(C2Cc3ccccc3C2)C1 (stereo not given)	6.2%
Cc1cccc(S(=O)(=O)NCC2CCN(c3cnn(C)c(=O)c3)C2)c1 (stereo not given)	5.8%
CC(=O)c1cccc(OCc2cc(C(=O)N(CC3CC3)CC3CCCO3)no2)c1 (stereo not given)	0.5%
COc1ccc(CNCCc2scnc2C)cc1OCC(O)CN(C)C(C)C (stereo not given)	7.8%
O=C(NCc1ccccc1)N1CCN(CCO)CC1	2.5%
CC(C)CCCC1CN(C(=O)c2ccc(N3CCN(C)CC3)cc2)CCO1 (stereo not given)	6.6%
COc1ccc(N2CCN(C(=O)c3cccc(-n4cnnc4)c3)CC2)cc1	-22.3% (inactive)
O=C(c1ccc(-c2ccccc2)c(F)c1)C1CCCN(C(=O)CCc2cnccn2)C1 (stereo not given)	9.5%
CC(C)Oc1cccc(NC(=O)c2ccccc2Cl)c1	-28.9% (inactive)
COc1ccc(C2CC(=O)c3cnc(NC4CC4)nc3C2)cc1 (stereo not given)	3.9%
O=C(CC1C(=O)NCCN1Cc1cccnc1)NCCCn1ccc2ccccc21 (stereo not given)	3.3%
Cc1nonc1CC(=O)N1CCC(CCC(=O)N2CCN(c3ccccc3)CC2)CC1	11.2%
Cc1oc(-c2ccccc2Cl)nc1CN(Cc1cnn(C)c1)C(C)C	5.9%
CC(C)(CO)NC(=O)CC(c1ccccc1)c1ccc(Cl)cc1 (stereo not given)	0.5%
O=C(O)c1cn(CCOc2ccccc2)c2ccccc12	-13.2% (inactive)
COC(=O)c1ccc(-c2noc(CN(C)CC3Cc4ccccc4O3)n2)cc1 (stereo not given)	5.4%
Cn1ccnc1C1CCCCN1Cc1c(C(=O)N2CCCCCCC2)nc2sccn12 (stereo not given)	10.8%
CN(C)CCC1CN(Cc2cnc(-c3ccccc3)s2)CCO1 (stereo not given)	-0.6% (inactive)
Cc1ccc(C(=O)N2CCC3(CCCN(Cc4ccc(F)c(F)c4)C3=O)C2)cn1 (stereo not given)	3.9%
COc1ccc(F)cc1S(=O)(=O)NC(C)C	-2% (inactive)
C=C(C)CN(CC)C(=O)c1cc(COc2ccc(-n3cncn3)cc2)on1	9.4%
CCn1c(SCC(=O)N2CCCCCC2)nc2ccccc21	-11.6% (inactive)
CC(C)(C)C1(c2ccccc2)NC(=O)N(CC(=O)N2CCCCC2)C1=O (stereo not given)	-23.9% (inactive)

Structure (SMILES)	activity
COCc1ccc(C(=O)N2CCC(CCC(=O)NCc3cccnc3)CC2)o1	4.1%
O=C1CN(c2nc3nonc3nc2NC2CCCC2)CCN1C1CCCC1	-1.2% (inactive)
O=C(NC(=O)N1CCCC1)c1ccc(Cl)cc1	-2.8% (inactive)
CN(C)C(=O)Nc1ccc2c(c1)CCC2	-6.3% (inactive)
Cc1nc(SCC(=O)N2CCN(c3ccccc3)CC2)nc2c1CCCC2	-19.5% (inactive)
O=C(NCc1ccc2c(c1)OCO2)C1CCC(=O)N(CCc2cccc(F)c2)C1 (stereo not given)	-2% (inactive)
Cc1ccc(S(=O)(=O)c2ncsc2Cl)cc1	0.6%
CC(C)CCCC1CN(C(=O)CCC(N)=O)CCO1 (stereo not given)	6.8%
Cc1nc2sccn2c1C(=O)N1CCCC(N(C)Cc2ccccc2)C1 (stereo not given)	-0.3% (inactive)
c1ccc(CCCc2nn3c(-c4cccnc4)nnc3s2)cc1	3%
CCN(CC)C(=O)N(CC)Cc1ccccc1	-0.2% (inactive)
O=C(NCCc1ccc(Cl)cc1)c1cccc(-n2cnnc2)c1	-1% (inactive)
COc1ccc(N2CCN(C(=O)c3ccc(-n4cnnc4)cc3Cl)CC2)cc1	-13.7% (inactive)
O=C(NCCCn1nnc2ccccc21)C1CCC(=O)N(CCN2CCOCC2)C1 (stereo not given)	-0.4% (inactive)
CC(C)Cc1ccc(CN2CCCC(NC3CCN(C)CC3)C2)cc1 (stereo not given)	-2.5% (inactive)
O=C(Nc1ccccc1C(=O)NC1CC1)c1ccccc1Cl	11.7%
O=C(/C=C/c1cccnc1)N1CCCC(N2CCN(c3ccc(F)cc3)CC2)C1 (stereo not given)	1%
COc1cccc(CNCc2ccc(F)cc2)c1	-17.7% (inactive)
Cc1ccccc1CC(=O)NCC(C)C	-16% (inactive)
CC(=O)Oc1ccc(/C=C/c2ccc3ccccc3n2)cc1Cl	55.2% (active)
CC(C)CCCC1CN(Cc2ncc[nH]2)CCO1 (stereo not given)	5.8%
COc1cccc(CN2CCCC3(CCN(Cc4ccccn4)C3)C2)c1OC (stereo not given)	7.4%
Cc1nc(CC(=O)N2CCCC(CCC(=O)N3CCN(c4ccccn4)CC3)C2)cs1 (stereo not given)	-2.5% (inactive)
O=c1c2ccccc2nc(NCCO)n1Cc1ccccc1	-20.3% (inactive)
CCOC(=O)c1cccc(CSc2n[nH]c(N)n2)c1	-1.9% (inactive)
COc1ccc(CNCCCN2CCOCC2)cc1OCC(O)CN1CCCC1 (stereo not given)	4.6%
COc1ccc(NC(=O)NC2CC(=O)N(CC(C)(C)C)C2)c(OC)c1 (stereo not given)	-1.6% (inactive)

Structure (SMILES)	activity
Cc1occc1-c1nnc2sc(CCc3ccccc3)nn12	-18.1% (inactive)
Cc1ccc(S(=O)(=O)CC(=O)N2CCN(c3ccccc3)CC2)cc1	-17% (inactive)
Cc1cccc(N2CCN(CC(=O)Nc3ccc(S(N)(=O)=O)cc3)CC2)c1C	-11.2% (inactive)
COc1ccc(CNCCCSC)cc1OCC(O)CN(C)C(C)C (stereo not given)	3.5%
COc1cccc(-c2n[nH]c3c2CN(CCc2ccccc2)CC3)c1	5.1%
CCOC(=O)c1nc(-c2ccc(F)cc2)no1	-21.6% (inactive)
CCN(CC1CCCO1)C(=O)C1CCN(C2CCN(Cc3ccccc3C)CC2)CC1 (stereo not given)	9.1%
OCC1CCN(C2CCCN(Cc3cccc(OC4CCCC4)c3)C2)CC1 (stereo not given)	7%
Cn1nc(C(=O)N2CCc3ccccc32)c2ccccc2c1=O	-5.3% (inactive)
c1ccc(CNc2ccc(NCc3ccccc3)nn2)cc1	-8.7% (inactive)
Cc1nc(-c2ccc(CN3CCC(CCn4cccn4)CC3)cc2)[nH]c(=O)c1F	7.1%
COc1cccc(NC(=O)CCC2CCN(C(=O)CCc3cnccn3)CC2)c1	-0.4% (inactive)
O=C1COc2ccc(S(=O)(=O)N3CCc4ccccc43)cc2N1	2.6%
O=C(C1CCCO1)N1CCc2[nH]nc(-c3ccc(C(F)(F)F)cc3)c2C1 (stereo not given)	-2.9% (inactive)
Cc1cc(N2CCN(C(=O)c3cn(Cc4ccccc4F)nn3)CC2)cc(C)n1	2.1%
CN(C)S(=O)(=O)c1cccc(S(C)(=O)=O)c1	8.2%
CC(C)Oc1cccc(C(=O)Nc2ccc3[nH]c(=O)[nH]c3c2)c1	5.2%
COC(=O)CCCNC(=O)C1CCC(=O)N(Cc2ccccc2OC)C1 (stereo not given)	1.6%
COC1=C(OC)C=CC(c2nnn(C3CCNCC3)n2)=[C+]1	-20.6% (inactive)
O=C(NC(=O)N1CCCCCC1)c1ccc(Cl)cc1	-10.3% (inactive)
COCCN1CCC(CN(Cc2ccncc2)Cc2csc(C(C)=O)c2)CC1	-7.9% (inactive)
CCN(CC)C(=O)NCc1ccc2c(c1)OCO2	-18.4% (inactive)
O=C(CC1C(=O)NCCN1Cc1ccccn1)NC1C2CC3CC(C2)CC1C3 (stereo not given)	-4.8% (inactive)
CC(C)OCCNC(=O)c1cc(COc2cccc3cccnc23)on1	2.2%
